BAZ2B inh: BAZ2B (human) inhibition; AlphaScreen BAZ2B-H3K14Ac peptide displacement; Potency, µM (highest dose often 114 µM), inactives show top-dose activity change, negative = inhibition, hits mostly inhibitors; hit rate 4.4% among 360,000; AID 504333; also: % is scaled to controls: 0 for no effect and ±100 for the full control effect; nearly all actives have a fitted effect of over 60% in size
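Protein-peptide AlphaScreen: BAZ2B 50 nM, b-H3K14Ac 50 nM, 1x PBS pH 7.4 + 0.01% Tween-20. Preincubation 30 min RT; cpd 30 min RT (top 110 uM); beads 20 min RT, light-protected.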
L3MBTL1 inh: L3MBTL1 (human) inhibition. Q9Y468. AlphaScreen L3MBTL1–H3K9me1 peptide binding. Potency, µM (titrated, usually from 57.1 µM), for the others: at the top dose activity, negative = inhibition, usual class: inhibitors. hit rate 0.66% among 230,000; also: % is scaled to controls: 0 for no effect and ±100 for the full control effect; nearly all actives have a fitted effect of over 60% in size
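AlphaScreen assay: L3MBTL1 (50 nM final) was preincubated 30 min at room temperature with biotinylated H3(1-15)K9me1 peptide (75 nM final), then 30 min with library compounds; streptavidin donor and nickel chelate acceptor beads (10 ug/mL final) added, 30 min dark.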
G9a block: inhibitors of human histone lysine methyltransferase G9a. Q96KQ7. G9a H3K9 monomethylation, AlphaScreen, 2 h. Potency, µM (series often up to 102 µM), without a hit: top-dose activity, negative = inhibition, actives largely listed as inhibitors. hit rate 8.8% among 350,000; also: % is scaled to controls: 0 for no effect and ±100 for the full control effect; nearly all actives have a fitted effect of over 75% in size
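Enzyme 20 nM + cpd, 15 min RT; add b-H3K9 pep 500 nM / SAM 20 uM; 2 h RT; anti-H3K9me1 Ab 0.5 ug/mL + SA donor / anti-rabbit acceptor beads 20 ug/mL each, 10 min; AlphaScreen read.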
JMJD2A Tudor inh: blocks the human JMJD2A Tudor domain | AlphaScreen JMJD2A-Tudor / H3K4me3 peptide binding | Potency, µM (top dose mostly 114 µM), for the others: at the highest dose activity change, negative = inhibition, actives largely listed as inhibitors | hit rate 4.4% among 390,000 | AID 504339; also: % is scaled to controls: 0 for no effect and ±100 for the full control effect; nearly all actives have a fitted effect of over 50% in size
HP1b chromo inh: HP1-beta chromodomain-methylated histone interaction inhibition | P83916 | AlphaScreen HP1-beta / biotin-H3K9me3 peptide binding | AID 540317 | Potency, µM (top dose mostly 114 µM), for the others: at the top dose activity change, negative = inhibition, actives largely listed as inhibitors | hit rate 0.56% among 390,000; also: nearly all actives have a fitted effect of over 70% in size
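AlphaScreen: HP1-beta (50 nM) preformed 30 min with biotin-H3(1-18)K9me3 peptide (50 nM) in PBS pH 7.4, 0.01% Tween-20. Compound added for 30 min at RT, then streptavidin donor/nickel chelate acceptor beads (10 ug/mL) for 30 min.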
* hit, by the source's call; ? = inconclusive; / = no result given; ! = not active in a repeat; [ ] = dose if it differs, or a comment. Only some compounds are listed: those with a hit (about 11% of all), similar ones and a draw of the others. Calls follow the shape of the dose curve; as a rule, active = well fitted inhibition curve with a large enough effect; inconclusive = small, poorly fitted or top-dose-only effect; inactive = no such curve, though single readings can be large or run the other way. Potency is read from the fitted curve at half-maximal effect.

SMILES	BAZ2B inh	L3MBTL1 inh	G9a block	JMJD2A Tudor inh	HP1b chromo inh
c1cnc2ccc3c(c2c1)COCO3	/	/	/	-5%	23%
CCN(CC(=O)Nc1ccc2c(c1)OCCO2)C(=O)CC(NC(C)=O)c1ccccc1 (stereo not given)	11%	1%	14%[59 µM]	1%	5%
O=c1c2c([nH]c3ccccc13)C(=C1CCCC1)CC2	?	?	35µM*	-23%	24%
O=C1NN(c2ccccc2)C(=O)/C1=C\c1cccn1-c1ccc(Cl)c([N+](=O)[O-])c1	-26%	/	-18%	?	-12%
O=C1/C(=C/c2ccc(O)cc2)SC(=S)N1Cc1cccnc1	-1%	-7%	-45%[59 µM]	-5%	10%
CCOC(=O)CSc1nnc(-c2ccc3ncccc3c2)n1C	-38%	/	-14%	5%	47%
O=C(NCCc1ccccc1)c1ccncc1	-18%	4%	?	/	/
CCCn1c(SCc2nc3sc(C)c(C)c3c(=O)[nH]2)nc2ccccc2c1=O	-8%	4%	50µM*	-13%	24%
N#CN1CCC(NC(=O)c2ccc(C(F)(F)F)cc2)CC1	/	/	/	-12%	/
CN(C)CCCN1c2ccc3ccccc3c2Sc2cccc(Cl)c21	/	/	/	50µM*	?
COc1ccc(OC)c(CNC(=O)CCC(=O)N2Cc3cccc(OC)c3Oc3ncccc32)c1	-15%	/	13%[59 µM]	-8%	24%
O=C(Nc1c2c(nn1-c1ccc(Cl)cc1)CS(=O)(=O)C2)c1cccc(Cl)c1	-1%	/	-3%[59 µM]	-8%	14%
CC(C)(C)C(=O)NCCCC(=O)O	/	/	5%[12.7 µM]	/	/
COc1ccc2nc(N3CCN(C(=O)C4CC4)CC3)sc2c1	-1%	/	-30%[59 µM]	-6%	37%
COc1ccc(NC(=O)N/C=C/c2ccco2)cc1	?	?	10µM*	?	-17%
Nc1n[nH]c(N)c1N=Nc1ccc(Cl)cc1Cl	32µM*	-17%	?	32µM*	-11%
COc1ccc(C(=O)NCCc2nc3ccccc3[nH]2)cc1	-3%	/	-32%[59 µM]	-11%	45%
Cn1nnnc1SCCCNCc1cc(Br)ccc1OCc1ccccc1	?	/	-25%[59 µM]	-6%	41%
COc1ccc(-c2nc3sc(CCNC(=O)C(=O)Nc4ccccc4C#N)c(C)n3n2)cc1	-2%	/	10%[59 µM]	1%	29%
Cc1cc(C2=NNC(=NC3CC3)SC2)c(C)n1-c1ccccc1F	?	-8%	?	28µM*	?
CCc1ccc(/C=C2/Sc3ccccc3N(CC(=O)NCCCN3CCOCC3)C2=O)cc1	35µM*	/	-12%	?	-9%[57 µM]
CCCOc1ccc(C2C(=O)N(C3CCCCCC3)CC(=O)N2CCC)cc1OC (stereo not given)	2%	/	-4%[59 µM]	-25%	20%
CCCCS(=N)(=O)CC[C@H](N)C(=O)O (stereo not given in full)	/	/	10µM*!	/	/
Cn1c2cc(S(C)=O)sc2c2cnn(Cc3ccccc3F)c(=O)c21 (stereo not given)	/	/	/	-18%	/
O=C1Nc2ccc(C(F)(F)F)cc2N2CCCC12 (stereo not given)	-2%	/	11µM*	/	/
SMILES	BAZ2B inh	L3MBTL1 inh	G9a block	JMJD2A Tudor inh	HP1b chromo inh
COc1ccc(CC(=O)N/N=C/c2cccn2-c2ccc([N+](=O)[O-])cc2)cc1OC	40µM*	?	?	45µM*	?
Cc1ccc(-n2c(N)c(C(=O)N3CCCCC3)sc2=S)cc1	?	/	8.9µM*	?	16µM*
Cc1ccc(S(=O)(=O)Nc2cc(Cl)c3oc4c(c3c2)CCCC4)cc1	-37%	/	-28%[59 µM]	-19%	11%
OCc1cc2c(cn1)[nH]c1ccccc12	/	/	37%[59 µM]	/	/
Cc1cccc(C)c1NC(=O)COC(=O)[C@@H]1CCCN1C(=O)c1cccs1	/	4%	/	-18%	20%
CCCCOc1ccccc1C(=O)N(Cc1sccc1C)C1CCS(=O)(=O)C1 (stereo not given)	-4%	/	-7%[59 µM]	-19%	11%
Fc1ccc(-c2c[nH]c(=S)n2Cc2ccccc2)cc1	-38%	-14%	1.1µM*	?	20%
COc1ccc(NC(C)=O)cc1NC(C)C(=O)Nc1cccc2ccccc12 (stereo not given)	-32%	/	50µM*	-32%	19%
COc1ccc(OC)c(C2C(C#N)=C(N)N(N(C)C)C3=C2C(=O)CCC3)c1 (stereo not given)	-6%	/	-39%	-19%	2%
COc1ccc(/C=C2\SC(=O)N(CCNC(=O)CN3C(=O)NC4(CCCC4)C3=O)C2=O)cc1	9%	6%	50µM*	-21%	13%
C=CCN(CC=C)c1ccc(N2C(=O)C3CCCCC3C2=O)cc1[N+](=O)[O-] (stereo not given)	?	/	22µM*	?	-17%
N#CC1=C(N)Oc2cc(Nc3ccccc3)ccc2C1c1ccncc1 (stereo not given)	?	-3%	/	79µM*	-24%
Clc1ccc(OCCCN2CCCCC2)c(Br)c1	79µM*	-1%	3.5µM*	4µM*	?
O=C(O)CSc1cc(C(=O)c2cc(F)ccc2O)cn2c(=O)c3c(-c4ccccc4)csc3nc12	56µM*	?	50µM*	56µM*	0%[57 µM]
S=c1[nH]nc2ccccn12	/	/	/	6.3µM*	?
CC(C)(C)OC(=O)N1CCC[C@H]1C(=O)NCc1ccc(Cl)cc1Cl	-3%	22%	0%	45µM*	-5%
Cc1cc2ccccc2n2c(SCC(=O)Nc3cccc(C(F)(F)F)c3)nnc12	0%	/	-44%[59 µM]	-3%	29%
CCOC(=O)c1ccc(N2CCN(c3cc(C)ccc3C)CC2)c(NC(=O)Nc2ccc(Cl)cc2)c1	-11%	/	5%[59 µM]	-17%	12%
CCc1cc(/C(Cc2ccccn2)=N\Nc2ccccc2)c(O)cc1O	50µM*	-27%	2.5µM*	?	?
CCc1ccc(OCC(=O)NN2Cc3ccccc3C2=N)cc1	-13%	3%	45µM*	1%	20%
O=C(O)CSC1=NC(=Nc2cccc(Cl)c2)C2(CCCCC2)N1c1ccccc1	-32%	4%	3.5µM*	45µM*	?
CC(=O)Nc1ccc(S(=O)(=O)NCc2ccccn2)cc1	6%	7%	13%[59 µM]	5µM*	-4%
Cc1ccc(Nc2nc(C)nc(N)c2S(=O)(=O)c2ccccc2)cc1	-18%	/	8%[59 µM]	-16%	3%
Cc1cccc(N2CCN(C(=O)CN3C(=O)COc4ccc(S(=O)(=O)N5CCC(C)CC5)cc43)CC2C)c1 (stereo not given)	-16%	/	8%[59 µM]	-18%	42%
CSc1ccc(CCNC(=O)Cn2ncn3c(cc4ccccc43)c2=O)cc1	-14%	/	1%[59 µM]	0%	48%

Screening results (PubChem)
